HCMV inh: blocks human cytomegalovirus replication; actives 4.5% (n = 410,000); HFF cells, HCMV-luciferase reporter, 72 h; stronger effect = lower value; AID 1259415; activity change, negative = inhibition, % at 57.5 µM; in the data active = activity change below about -60%; inconclusive = no clear call, values can overlap the other calls; inactive = above about -39%
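HFF cells seeded 16 h at 37C, treated with compounds, infected with luciferase-reporter HCMV at MOI 1 PFU/cell; luciferase read at 72 h post infection, normalized to buffer-only and Salinomycin controls.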
LASV entry inh: Lassa virus entry inhibition; actives 1.2% (n = 300,000); Lassa virus pseudotype entry inhibition, cell reporter; AID 540256; Potency, µM (titrated, usually from 37.9 µM), for inactives: at the highest dose activity change, negative = inhibition, usual class: inhibitors; calls by dose curve; tested in HEK293 cells; note: potency is the fitted concentration of half-maximal effect; nearly all actives have a fitted effect of over 50% in size
MARV entry inh: inhibitors of Marburg virus binding or cell entry; actives 1.8% (n = 300,000); Marburg virus pseudotyped entry inhibition, cell reporter; Potency, µM (series often up to 37.8 µM), inactives show top-dose activity change, negative = inhibition, hits mostly inhibitors; AID 540276; calls by dose curve; tested in HEK293 cells; note: potency is the fitted concentration of half-maximal effect
FMDV inh: blocks foot and mouth disease virus | FMDV antiviral cell-based qHTS | Potency, µM (titrated, usually from 57.9 µM), inactives show top-dose activity change, negative = inhibition, actives largely listed as inhibitors | actives 1.2% (n = 410,000); calls by dose curve; tested in HEK293T cells; note: read-out not given here; potency is the fitted concentration of half-maximal effect; nearly all actives have a fitted effect of over 45% in size
* marks the source's active call; other numbers are inactive results; [ ] = dose if it differs, or a comment. Shown are actives, neighbours in structure and some others; about 6.2% of the full set was active somewhere. % is set by controls: 0 for no effect and ±100 for the full control effect.

`c1ccc(C(c2ccccc2)N2CCN(c3nc4ccccc4n4cnnc34)CC2)cc1` gave HCMV inh -99*, LASV entry inh inconclusive, MARV entry inh inconclusive and FMDV inh 28µM*.
`CCOc1c(S(=O)(=O)NC2CC(C)(C)NC(C)(C)C2)ccc(Cl)c1Cl` gave HCMV inh -34, LASV entry inh -25%[46.1 µM], MARV entry inh 10µM* and FMDV inh -2%.
For Cc1cccc(NC(=S)NCCSc2ccc(Cl)cc2)c1 the results were HCMV inh -7, LASV entry inh 23%, MARV entry inh inconclusive and FMDV inh 5%.
OCCCNCc1ccc(-c2ccccc2)cc1 was read as HCMV inh -16, LASV entry inh 1%, MARV entry inh 3%[46.1 µM] and FMDV inh -11%.
Screening COc1ccc(Nc2cc3c(cn2)cc(-c2cccc(C(F)(F)F)c2)n3C)cc1 returned HCMV inh -17.
`COc1ccc(-c2cn(-c3ccc(Cl)cc3)c3[n+]2CCCCC3)cc1` gave HCMV inh -66*, LASV entry inh inconclusive, MARV entry inh -18% and FMDV inh -16%.
Screening CCOC(=O)c1sc(NC(=O)Nc2cccc(Cl)c2)cc1C returned HCMV inh -95*, LASV entry inh inconclusive, MARV entry inh inconclusive and FMDV inh -22%.
Screening CC(=O)Nc1ccccc1-c1nc2ccccc2n(C(C)C(=O)Nc2cccc(C)c2C)c1=O (stereo not given) returned HCMV inh 9, LASV entry inh 1%[46.1 µM], MARV entry inh -1%[46.1 µM] and FMDV inh -15%.
O=C(NC1CC1)c1cccc2c1C(=O)c1ccc(N3CCC(N4CCCCC4)CC3)cc1S2(=O)=O was read as HCMV inh -17 and FMDV inh -2%.
For O=C(CCCC(=O)N(c1ccc2c(c1)OCCO2)C(C(=O)NC1CCCCC1)c1ccc(Cl)cc1)Nc1ccccn1 (stereo not given) the results were HCMV inh -69*, LASV entry inh inconclusive and MARV entry inh inconclusive.
COc1cc(SC#N)ccc1N=Cc1c(C)[nH]n(-c2ccc(C)c(C)c2)c1=O was read as HCMV inh -65*, LASV entry inh 11µM*, MARV entry inh inconclusive and FMDV inh 13µM*.
Screening Cc1cc(C)nc(NCCCc2ccccc2)n1 returned HCMV inh -15, LASV entry inh -2% and MARV entry inh -6%.
For Cc1cc(-c2nn(-c3ccccc3F)cc2CN2CCC(O)CC2)c(C)s1 the results were HCMV inh -10 and FMDV inh -2%.
Screening CCOc1ccc(S(=O)(=O)N2CCCCC2)cc1NC(=O)Cc1cc(OC)c(OC)c(OC)c1 returned HCMV inh -88* and FMDV inh -24%.
For Cc1cc(-c2ccc(N=Nc3ccc4c(S(=O)(=O)O)cc(S(=O)(=O)O)c(N)c4c3O)c(C)c2)ccc1N=Nc1ccc2c(S(=O)(=O)O)cc(S(=O)(=O)O)c(N)c2c1O the results were LASV entry inh inconclusive, MARV entry inh inconclusive and FMDV inh 32µM*.
`CCc1cccc(N2C(=O)N(CC(=O)NCc3cccc(OC)c3OC)c3ccccc3S2(=O)=O)c1` gave HCMV inh -17, LASV entry inh inconclusive and FMDV inh inconclusive.
`COc1ccc(N/N=C(\C=N\O)C(=O)c2ccc(OC)cc2)cc1` gave HCMV inh -11, LASV entry inh 2.8µM*, MARV entry inh inconclusive and FMDV inh -1%.
CC(=O)N1CCN(c2ccnc3cc(Cl)ccc23)CC1 was read as HCMV inh inconclusive, LASV entry inh 17%[46.1 µM], MARV entry inh 0%[46.1 µM] and FMDV inh -13%.
CCc1ccc(/C=C/C(=O)C2C(=O)c3ccccc3C2=O)cc1 was read as HCMV inh 15, LASV entry inh 2.3µM* and MARV entry inh inconclusive.
`C/C(=N\NC(=O)c1cccs1)c1ccncc1` gave HCMV inh 112 and FMDV inh 48%.
`CC(=O)c1ccc(NC(=O)Nc2sc3nc4n(c(=O)c3c2C)CCC(C)CC4)cc1` (stereo not given) gave HCMV inh 10, MARV entry inh -24%[46.1 µM] and FMDV inh 11%.
For CC(=O)/C=C/n1c(=S)oc2ccccc21 the results were HCMV inh -100*, LASV entry inh inconclusive, MARV entry inh 13µM* and FMDV inh 3.2µM*.
Screening c1ccc(-c2nc3cc4ccccc4cc3[nH]2)nc1 returned HCMV inh -20, LASV entry inh 2.2µM*, MARV entry inh inconclusive and FMDV inh -76%.
CCc1nc2cc(C(=O)N3CCCN(C=O)CC3)cc(NC(=O)c3ccccc3OC)c2n1C was read as FMDV inh -1%.
Screening CCCOc1ccc(CNC(=O)Cn2c(=O)oc3ccccc32)cc1 returned HCMV inh 6, MARV entry inh -3%[46.1 µM] and FMDV inh -17%.
Screening Cc1ncc2c(c1CNC(=O)c1cncs1)CCN(C(=O)c1cc(F)c(F)cc1F)C2 returned FMDV inh -4%.
For COc1ccccc1CNC(=O)c1ccc(CSc2nc3ccncc3n2Cc2ccccc2C)cc1 the results were HCMV inh -21, MARV entry inh inconclusive and FMDV inh -6%.
For CCOC(=O)c1cccc(NC(=O)C2CCN(S(=O)(=O)c3cccs3)CC2)c1 the results were HCMV inh -18, LASV entry inh inconclusive, MARV entry inh inconclusive and FMDV inh 25µM*.
Screening Cc1nc2ccc(S(=O)(=O)NC(C(=O)N3CCN(c4ccc(Cl)cc4)CC3)C(C)C)cc2s1 (stereo not given) returned HCMV inh -3, LASV entry inh inconclusive, MARV entry inh inconclusive and FMDV inh -13%.
For CCOc1ccccc1CNC(=O)c1ccc2nc(CCc3ccccc3)oc2c1 the results were HCMV inh 8, LASV entry inh -7%[46.1 µM] and FMDV inh 5%.
COc1ccccc1CCNC(=O)c1ccc(OC)c(OC2CCN(C(C)C)CC2)c1 was read as HCMV inh -62*, LASV entry inh 17%, MARV entry inh 29% and FMDV inh -2%.
C[C@@H]1NS(=O)(=O)c2cccc(Cl)c2O[C@@H]1c1ccccc1 was read as HCMV inh -20.
For C=CCN1C(=O)/C(=C/c2ccc(OC(C)=O)c(OCC)c2[N+](=O)[O-])SC1=S the results were HCMV inh -99*, LASV entry inh inconclusive, MARV entry inh inconclusive and FMDV inh inconclusive.
O=C(O)c1ccc(/C=N/NC(=O)C2CC2(c2ccccc2)c2ccccc2)cc1 (stereo not given) was read as HCMV inh -13.
Cc1ccccc1OCc1n(CC(=O)OC2CC(C)CCC2C(C)C)c2ccccc2[n+]1C (stereo not given) was read as HCMV inh -96*, LASV entry inh inconclusive, MARV entry inh 3.5µM* and FMDV inh inconclusive.
`CCCOc1ccccc1/C=C1\SC(N2CCCCC2)=NC1=O` gave HCMV inh -82*, LASV entry inh inconclusive, MARV entry inh inconclusive and FMDV inh 17%.
Screening O=C1CN(C(=O)c2ccc(S(=O)(=O)N3CCCCC3)cc2)C(c2ccc(F)cc2)c2cc(F)ccc2N1 (stereo not given) returned HCMV inh 0, LASV entry inh -9%[46.1 µM], MARV entry inh inconclusive and FMDV inh -2%.
`Fc1ccccc1-c1csc(=Nc2cccnc2)n1CCCn1ccnc1` gave HCMV inh -90*, LASV entry inh -25%, MARV entry inh inconclusive and FMDV inh inconclusive.
For CCOC(=O)c1ccc(NC(=O)CNC(=O)c2ccccc2)cc1 the results were HCMV inh 25, LASV entry inh inconclusive, MARV entry inh 7% and FMDV inh 22%.
